# Measurements as given in PubChem BioAssay (NCATS).
# Values joined by “and” are separate entries in the source; they are usually repeats but may differ in a detail not shown here. Identical values can stand only once. Records with an inconclusive call do not appear. Where a call stands in place of a potency, no number is given. Active and inactive are the calls of the source. The call rests on the fitted dose curve; in most records, active means well fitted inhibition curve with a large enough effect in the repeat runs; inconclusive means weak or mixed curves; inactive means flat fitted curve, though single readings scatter.
# Molecular target: Cytochrome P450 2D6 (Homo sapiens) (UniProt P10635)
# Experiment: Cytochrome P450 family 2 subfamily D member 6 (CYP2D6) small molecule antagonists: luciferase biochemical (cell-free) qHTS assay (AID 1645840); further: nearly all actives have a fitted effect of over 55% in size
# Conditions: P450-Glo CYP2D6 enzyme, luciferin luminescence, 1 h; series mostly up to 57.4 µM
# Procedure: National Center for Advancing Translational Sciences [NCATS] Assay Overview: Cytochrome P450 (CYP) enzymes are membrane-bound hemeproteins that play a key role in metabolism of drugs and xenobiotics. Assaying the effect of chemicals on CYP isozymes is useful to minimize the adverse drug reactions and toxicities in drug development process. Chemical compounds were tested for their effect on CYP enzyme activities by using P450-Glo (TM) screening systems (Promega Corporation, Madison, WI). These systems provide a luminescent method containing proluciferin substrates and are converted to luciferin products by CYP isozymes. The luciferin products formed are detected with a luciferin detection reagent, and the amount of light produced is proportional to CYP activity. P450-Glo (TM) CYP2D6 screening system (Catalog. No. V9890) was used to detect the compounds that interfere in CYP2D6 activity.
# Assay Protocol Summary: Two ul of enzyme-substrate mix was dispensed into medium binding white/solid 1536-well plates (Greiner Bio-One North America Inc., Monroe, NC) using a Flying Reagent Dispenser (FRD, Aurora Discovery, San Diego, CA). […] The assay plates were incubated at room temperature for 10 min. Then 2 ul of NADPH regeneration solution was added to each well of the assay plates using an FRD and incubated at room temperature for 1 h. The reaction was stopped by adding 4 ul of detection reagent using an FRD and after 20 min incubation at room temperature, the luminescence signal was measured using a ViewLux plate reader (Perkin Elmer, Shelton, CT). Data were expressed as relative luminescence units.
# Potency means the concentration at half of the fitted maximal effect.
# Cytochrome P450 2D6 (Homo sapiens), sequence (P10635 whole entry, looked up): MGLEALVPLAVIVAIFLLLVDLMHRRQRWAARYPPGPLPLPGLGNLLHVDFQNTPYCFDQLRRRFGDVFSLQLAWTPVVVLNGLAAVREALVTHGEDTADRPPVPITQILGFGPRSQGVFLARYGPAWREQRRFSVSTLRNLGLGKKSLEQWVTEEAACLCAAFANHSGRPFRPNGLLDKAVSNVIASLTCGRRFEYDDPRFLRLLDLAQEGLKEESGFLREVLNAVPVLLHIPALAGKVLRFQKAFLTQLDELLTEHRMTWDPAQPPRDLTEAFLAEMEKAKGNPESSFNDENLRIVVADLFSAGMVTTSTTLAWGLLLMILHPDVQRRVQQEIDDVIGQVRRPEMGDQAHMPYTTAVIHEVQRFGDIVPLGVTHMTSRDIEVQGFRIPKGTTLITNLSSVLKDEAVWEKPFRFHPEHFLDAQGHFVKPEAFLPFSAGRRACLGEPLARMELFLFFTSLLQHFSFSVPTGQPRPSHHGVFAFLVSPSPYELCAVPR
row,Structure (SMILES),Potency
1,CCCCN1C[C@H](O)[C@@H](O)[C@H](O)[C@H]1CO,inactive
2,CN(C)CCC[C@@]1(c2ccc(F)cc2)OCc2cc(C#N)ccc21,13.8 µM (active) and 12 µM (active)
3,C=C[C@@]1(C)CC(=O)[C@]2(O)[C@@]3(C)[C@@H](O)CCC(C)(C)[C@@H]3[C@H](O)[C@H](OC(C)=O)[C@@]2(C)O1,inactive
4,Cc1ccc2c(Br)cc(Br)c(O)c2n1,inactive
5,CC(=O)Oc1ccc(C)cc1,inactive
6,Cc1cc(C)cc(OCC2CNC(=O)O2)c1 (stereo not given),inactive
7,O=C(NC1CCN(CCc2c[nH]c3ccccc23)CC1)c1ccccc1,1.23 µM (active)
8,NC(N)=NN=C(/C=C/c1ccc([N+](=O)[O-])o1)/C=C/c1ccc([N+](=O)[O-])o1,2.75 µM (active)
9,C[C@@H](O)[C@H]1C(=O)N2C(C(=O)O)=C([C@H]3CCCO3)S[C@H]12,inactive
10,C[C@@H](O)[C@H]1C(=O)N2C(C(=O)O)=C(S[C@@H]3CN[C@H](CNS(N)(=O)=O)C3)[C@H](C)[C@H]12,inactive
11,COc1cc(O)c(C(=O)c2ccccc2)cc1S(=O)(=O)O,inactive
12,CC(C)n1c(/C=C/[C@@H](O)C[C@@H](O)CC(=O)O)c(-c2ccc(F)cc2)c2ccccc21,inactive
13,COc1cc(C)nc(-n2nc(C)cc2OC)n1,inactive
14,CC(=O)O[C@]1(C(C)=O)CC[C@H]2[C@@H]3C=C(Cl)C4=CC(=O)CC[C@]4(C)[C@H]3CC[C@@]21C,inactive
15,CC(C)Nc1cccnc1N1CCN(C(=O)c2cc3cc(NS(C)(=O)=O)ccc3[nH]2)CC1,6.92 µM (active)
16,CC[N+](C)(CC)CCOC(=O)C(O)(c1ccccc1)C1CCCCC1 (stereo not given),0.776 µM (active)
17,CC(C)(C)NCC(O)COc1cccc2c1C[C@H](O)[C@H](O)C2 (stereo not given in full),inactive
18,COc1cc(C(=O)N2CCCCCCC2)cc(OC)c1OC,inactive
19,Cc1c[nH]c2ccccc12,inactive
20,FC1(F)C(F)(F)C(F)(F)C2(F)C(F)(F)C(F)(F)C(F)(F)C(F)(F)C2(F)C1(F)F (stereo not given),inactive

row,Structure (SMILES),Potency
1,CCN(CC)CCOC(=O)C(Cc1cccc2ccccc12)CC1CCCO1 (stereo not given),3.09 µM (active) and 3.38 µM (active)
2,O=C(Nc1ccc([N+](=O)[O-])cc1)Nc1ccc([N+](=O)[O-])cc1,inactive
3,COc1cc(NS(=O)(=O)c2ccc(N)cc2)ncn1,inactive
4,C[N+]1(CC2COC(c3ccccc3)(C3CCCCC3)O2)CCCCC1 (stereo not given),1.55 µM (active)
5,O=C(Oc1cccc2cccnc12)c1ccccc1,inactive
6,CCN(CC)CCNC(=O)c1cc(Br)c(N)cc1OC,6.92 µM (active)
7,O=C(CCCN1CC=C(n2c(=O)[nH]c3ccccc32)CC1)c1ccc(F)cc1,0.246 µM (active)
8,COc1cc(C(=S)N2CCOCC2)ccc1O,inactive
9,CN1CCN(C2=Nc3cc(F)ccc3Cc3ccccc32)CC1,5.49 µM (active)
10,OC[C@H]1O[C@@H]2O[C@H]3[C@H](O)[C@@H](O)[C@@H](O[C@H]4[C@H](O)[C@@H](O)[C@@H](O[C@H]5[C@H](O)[C@@H](O)[C@@H](O[C@H]6[C@H](O)[C@@H](O)[C@@H](O[C@H]7[C@H](O)[C@@H](O)[C@@H](O[C@H]8[C@H](O)[C@@H](O)[C@@H](O[C@H]1[C@H](O)[C@H]2O)O[C@@H]8CO)O[C@@H]7CO)O[C@@H]6CO)O[C@@H]5CO)O[C@@H]4CO)O[C@@H]3CO,inactive
11,C#C[C@]1(O)CC[C@H]2[C@@H]3CCC4=CC(=O)CC[C@@H]4[C@H]3CC[C@@]21CC,inactive
12,Cc1cc2c(OCC(CNC(C)(C)C)OC(=O)c3ccccc3)cccc2[nH]1 (stereo not given),0.246 µM (active)
13,COc1cc([C@H]2Oc3cc([C@H]4Oc5cc(O)cc(O)c5C(=O)[C@@H]4O)ccc3O[C@@H]2CO)ccc1O,inactive
14,CCCCCCCCCCCCCCCC(=O)O,inactive
15,CC[C@]12CCCN3CCc4c(n(c5ccccc45)C(=O)C1)[C@@H]32,0.0871 µM (active)
16,CC(C)[C@@H]1CC[C@@H](C)CC1=O,inactive
17,O=C(O)C(Cc1cc(I)c(O)c(I)c1)c1ccccc1 (stereo not given),inactive
18,CC(=O)Nc1ccc(S(=O)(=O)Nc2ccc([N+](=O)[O-])cc2)cc1,inactive
19,CCOC(=O)[C@@](C)(N)Cc1ccc(O)c(O)c1,7.76 µM (active)
20,Cc1ccc(S(=O)(=O)NC(=O)NC2CCCC2)cc1,inactive
